# Measurements published in PubChem BioAssay AID686971 (National Center for Advancing Translational Sciences (NCATS), 2013).
# About 7,500 (2.1%) of roughly 360,000 compounds were called active. Inconclusive results (about 8%) are left out. The sample holds actives, similar compounds and a random draw of the others, so the mix is not that of the screen. Calls follow the shape of the dose curve; as a rule, active = well fitted cell-killing curve with a large enough effect; inconclusive = small, poorly fitted or top-dose-only effect, or effect the other way, or another doubt; inactive = no such curve, though single readings can be large or run the other way.
# Assay: qHTS for induction of synthetic lethality in tumor cells producing 2HG: qHTS for the HT-1080-IDH1KD cell line;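 as to activity, negative = toxicity: 0% = DMSO wells and -100% = cell-free medium wells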
# Details: HT-1080 IDH1 knockdown viability, ATP luminescence, 48 h; series mostly up to 46.1 µM; activity, negative = toxicity: at the top concentration
# How it was run: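 Using the IDH1-knockdown HT-1080 line run in the same batch and compound series as the NT line, viability after 48 h at 37 °C was determined by CellTiter-Glo luminescence and expressed as % activity.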
# Potency is read from the fitted curve at half-maximal effect.
SMILES,"activity, negative = toxicity",Potency
CCCNC(=O)C1(C)CCN(Cc2csc(-c3ccc(Cl)cc3)n2)C1 (centres undefined),-27.7% (inactive),–
CSc1ncc(Cl)c(C(=O)Nc2cc(C)ccc2C)n1,14.2% (inactive),–
Nc1ccccc1-c1nc2ccncc2[nH]1,-0.0305% (inactive),–
O=S(=O)(O)c1nc2ccccc2n1Cc1ccc(Cl)cc1Cl,-15.2% (inactive),–
COc1cc(OC)c2c(-c3cccc(-c4cccc(N)c4)c3)cc(=O)oc2c1,–,5.17 µM (active)
CCN1CCN(C(=O)CSc2ccc(C)cc2)CC1,3.16% (inactive),–
O=C(NN=Cc1ccccc1)c1ccccc1,12.9% (inactive),–
COCCCNC(=O)c1ccc(-c2c(C)noc2C)c2ccoc12,0.623% (inactive),–
Cc1ccc(Cc2c(-c3ccc(Cl)cc3)nc3c4ccccc4ccn23)cc1,-8.7% (inactive),–
Cc1ccc([C@H]2C[C@H](O)[C@@H](n3cc(COC(=O)c4ccccc4)nn3)CN2C(=O)C2CCCCC2)cc1,-10.7% (inactive),–
O=C(NC1CCCCC1)C(c1cc2ccccc2o1)n1c(=O)c(-c2ccco2)nc2ccccc21 (centres undefined),-16.8% (inactive),–
N#CCCN(C(=S)Nc1ccc(Cl)c(Cl)c1)C1CCCCC1,-6.17% (inactive),–
Cc1cccc(C)c1NC(=O)C(c1cccc(F)c1)N1CCN(C)CC1 (centres undefined),0.538% (inactive),–
CC1C(=O)Nc2ccccc2N1C(=O)c1c(F)cccc1F (centres undefined),-5.49% (inactive),–
CC1(C)CN(Cc2cccnc2)C(=O)[C@H]1CC(=O)Nc1ccc(Br)cc1,0.941% (inactive),–
O=C(/C=C/c1cn(-c2ccccc2)nc1-c1ccc2c(c1)OCCO2)NCCCN1CCOCC1,–,20.6 µM (active)
C[C@@H]1CC2=C(C(=O)OC(C)(C)O2)[C@@H](C2CC2)O1,0.29% (inactive),–
COc1ccc(NC(=O)CCCOc2ccc(C(C)=O)cc2)cc1S(=O)(=O)N1CCCCC1,-11.2% (inactive),–
CN1OC[C@@H]2CN(S(=O)(=O)c3cccc(C(F)(F)F)c3)[C@H](c3ccc(-c4cc5ccccc5o4)cc3)C[C@@H]21,1.74% (inactive),–
O=C(/C=C/[C@H]1O[C@@H](n2ccc(=O)[nH]c2=O)[C@H](O)[C@@H]1O)NCc1ccccn1,18.2% (inactive),–
Cc1ccc(C(=O)Nc2ccc(NC(=O)c3cccs3)cc2)c(C)c1,–,16.4 µM (active)
Cc1cc(Br)cn2c(Cc3ccsc3)c(-c3ccc(C#N)cc3)nc12,-12.2% (inactive),–
Cc1sc2nc(SCC(N)=O)n(C)c(=O)c2c1C,-9.37% (inactive),–
Clc1ccc(-c2cc(C3CCNCC3)[nH]n2)c(Cl)c1,–,23.1 µM (active)
COc1ccc(CCNC(=O)Nc2ccc3c(c2)c(=O)n(C)n3C)cc1OC,3.98% (inactive),–

SMILES,"activity, negative = toxicity",Potency
CC(C)(C(=O)N1CCC1(C)C(=O)NS(=O)(=O)c1ccc(Br)cc1)c1ccccc1 (centres undefined),0.625% (inactive),–
O=C(NNC(=O)C1CCC1)c1ccccc1,4.36% (inactive),–
c1csc(CN2CCN(Cc3cccs3)C2c2cccs2)c1,-1.16% [at 9.24 µM] (inactive),–
C[C@@H]1CN([C@H](C)CO)S(=O)(=O)c2ccc(C#C[C@@H](C)O)cc2O[C@@H]1CN(C)Cc1ccc(-c2ccccc2)cc1,-29.6% (inactive),–
CC(Nc1nc(C(F)(F)F)nc2ccccc12)c1cccs1 (centres undefined),–,16.4 µM (active)
COc1ccc(C(N)c2csc(NC(=O)Nc3cccc(C(F)(F)F)c3)n2)cc1 (centres undefined),–,18.4 µM (active)
CCCOc1ccccc1-c1nc(SCCC(=O)O)n[nH]1,-22.7% (inactive),–
O=C1C(=O)N(c2ccccc2)C(c2ccccc2)C1c1ccccc1 (centres undefined),-0.624% (inactive),–
CC1(C(=O)Nc2ccc3c(c2)OCCO3)CSCC(=O)N1CCOc1ccccc1 (centres undefined),1.72% (inactive),–
CN(C)c1nc(=Nc2cccc(Cl)c2)ss1,-2.12% (inactive),–
CCCCOC(=O)Nc1nnc(CC(=O)NCc2ccccc2)s1,–,5.17 µM (active)
N#C/C(=C(/O)COC(=O)COc1ccc(Cl)cc1)c1nc2ccccc2[nH]1,25.4% (inactive),–
COc1cc(NC(=O)c2[nH]cnc2C(N)=O)cc(C(=O)Nc2cccc(C(F)(F)F)c2)c1,–,20.6 µM (active)
Cn1c(=O)[nH]c(=O)c2c1[nH]c(=S)n2Cc1ccccc1,3.8% (inactive),–
COc1cccc(/C=N/NC(=O)CNC(=O)c2ccc(S(=O)(=O)N3CCOCC3)cc2)c1OC,-7.17% (inactive),–
NC(c1ccccc1)c1csc(NC(=O)Nc2cccc(C(F)(F)F)c2)n1 (centres undefined),-27% (inactive),–
COCOc1cccc(CN2CCC(C)(Oc3ccc(SC)cc3)C2)c1 (centres undefined),-8.36% (inactive),–
C/C(=N\NC(=O)c1cc(-c2ccc(O)cc2)nc2ccccc12)c1cccnc1,-5.02% (inactive),–
CC1(C(=O)NS(=O)(=O)c2cccc(OC(F)F)c2)CCN1C(=O)C1CC1 (centres undefined),4.44% (inactive),–
CC(=O)Nc1ccc(Nc2c3ccccc3nc3ccccc23)cc1,–,14.6 µM (active)
Clc1ccc(-c2cccc3nccn23)cc1,8.87% (inactive),–
CCCc1nc2ccccc2c(=O)n1NC(=O)c1c(O)c2ccccc2[nH]c1=O,–,11.2 µM (active)
COCCNc1nc(Nc2ccccc2Cl)c2sc(-c3ccccc3)cc2n1,-1.87% (inactive),–
CCN(CC)c1ccc(NC(=O)c2ccc(Cl)nc2)cc1,–,7.31 µM (active)
